Where “and” joins values, the source holds several entries; their conditions need not be identical. Identical values can stand only once. Results filed as inconclusive are left out. Where a structure was tested more than once in an assay, its records may differ in their call. Calls of active or inactive are those of the source. Unless noted, calls come from the whole dose curve; as a rule, active = well fitted curve in the direction sought with a large enough effect; inconclusive = small, poorly fitted or top-dose-only effect, or another doubt; inactive = no such curve, though single readings can be large; an effect the other way counts as inactive or inconclusive.
What was measured:
[1] = qHTS assay for measurement of the activity of small molecule inhibitors on Zika virus induced Caspase-3 activity in human iPSC derived neural progenitor cells (hNPCs) (AID 1224857); note: % of control where 0% means no effect; nearly all actives have a fitted effect of over 65% in size
Summary of the method: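 hNPCs seeded 350 cells/well, cultured 16–20 h; compounds added 1 h before ZIKV (2 FFU/cell), 37 C 6 h. Caspase-Glo 3/7 luminescence after 30 min RT; % inhibition from induction scaled to uninfected (0%) and infected (100%) wells.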

[2] = qHTS assay for measurement of the activity of small molecule inhibitors on Zika virus induced Caspase-3 activity in human astrocytoma cells (AID 1224859);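 note: plate controls were ZIKV-infected untreated cells for no effect and uninfected cells for full effect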
Summary of the method: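 Luminescence read-out (Caspase-Glo 3/7, 30 min RT) of caspase activity in SNB-19 cells infected 6 h with ZIKV, 2 FFU/cell, after 1 h compound pretreatment; % inhibition from induction normalised to uninfected (0%) and infected (100%) wells.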

[3] = qHTS assay to identify small molecule inhibitors of chordoma cells - UCH-1 (AID 1259355); note: nearly all actives have a fitted effect of over 55% in size; note: potency is the fitted concentration of half-maximal effect
Summary of the method: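 Seed 800 cells per well; incubate overnight at 37 C, 5% CO2. Add test compounds (15 concentrations), then the auranofin–topoisomerase-agent combination. Incubate 48hr, add CellTiter-Glo, wait 30min, read luminescence.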

[4] = qHTS assay to identify small molecule inhibitors of chordoma cells - UCH-2 (AID 1259356); note: % is set by controls: 0 for no effect and ±100 for the full control effect
[5] = P-glycoprotein substrates identified in KB-8-5-11 adenocarcinoma cell line, qHTS therapeutic library screen (AID 1346987); note: nearly all actives have a fitted effect of over 65% in size; note: potency is the fitted concentration of half-maximal effect
Summary of the method: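 KB-8-5-11: colchicine-selected sub-line of KB-3-1 over-expressing P-gp; assay medium lacked colchicine. 72 h drug exposure at 37 degree C, CellTiter-Glo.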

[6] = NS1 protein of Zika virus - qHTS assay to identify small molecule inhibitors in human HEK 293 cells (AID 1347053);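 note: plate controls were infected untreated cells for no effect and uninfected cells for full effect; nearly all actives have a fitted effect of over 55% in size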
Summary of the method: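 Inhibition of NS1 expression was scored in HEK 293 cells given compound 1 h ahead of MR766 virus (MOI = 0.5). Following 24 h at 37 C, two anti-NS1 antibodies generated a TR-FRET signal, scaled between uninfected and infected controls.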

[7] = qHTS of pediatric cancer cell lines to identify multiple opportunities for drug repurposing: Primary screen for TC32 cells (AID 1347089); note: % is set by controls: 0 for no effect and ±100 for the full control effect; nearly all actives have a fitted effect of over 60% in size
Summary of the method: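 Measured quantity: luminescence from CellTiter-Glo, reflecting metabolically active TC32 cells following 48 h of compound. Curves came straight from multi-point titrations, with 8 or 11 points in primary and 11 in confirmatory screening.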

[8] = qHTS profiling of the MIPE4 collection as inhibitors of Plasmodium falciparum (DD2) proliferation (Rep 2) (AID 743346; call rule not given here); settings: P. falciparum Dd2 in erythrocytes, SYBR Green DNA, 72 h; at 28.5 µM (top of the series)
Summary of the method: (§1)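 Erythrocytes infected with P. falciparum (0.3% parasitemia, 2.5% hematocrit) incubated with compounds 72 h at 37 C, 5% CO2. Lysis with saponin/Triton buffer containing SYBR Green I, overnight at room temperature in the dark; DNA fluorescence (485/535 nm) normalised to 0.29 uM artemisinin and DMSO.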

[9] = qHTS profiling of the MIPE4 collection as inhibitors of Plasmodium falciparum (HB3) proliferation (AID 743347; call rule not given here;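 note: plate controls were DMSO vehicle wells for no effect and artemisinin wells for full effect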); settings: P. falciparum HB3 in erythrocytes, SYBR Green DNA, 72 h; at 28.5 µM (top of the series)
Summary of the method: as §1

[10] = molecular target: Tyrosine-protein phosphatase non-receptor type substrate 1 (Homo sapiens) + Leukocyte surface antigen CD47 (Homo sapiens) (UniProt P78324+Q08722); experiment: CD47-SIRPalpha protein protein interaction - LANCE assay qHTS validation (AID 1347057; active = well fitted curve in the direction sought with a large enough effect in the signal ratio, with a control signal flat, not every such curve was filed as active; the % refers to the signal ratio; note: 0% is about no effect)
Summary of the method: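 First, His-tagged CD47 and Eu-labelled anti-His antibody met the compound for 30 min; next, site-specifically biotinylated SIRPalpha was added for 30 min; finally streptavidin-APC was added before reading the TR-FRET ratio.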

[11] = molecular target: Parathyroid hormone/parathyroid hormone-related peptide receptor (Homo sapiens) (UniProt Q03431); experiment: qHTS for PTHR1 Agonists: Optimization Screen against the NCGC LOPAC library (AID 1347079);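 note: GloSensor cAMP luminescence in HEK-293 GP2 cells expressing human PTHR1 with IBMX; 0% is about no effect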
Summary of the method: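 Compounds were tested across a qHTS titration. PTHR1-expressing GP2 cells report cAMP rises via GloSensor luminescence after 1 hr compound exposure at 37C with IBMX present.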

Chain of Tyrosine-protein phosphatase non-receptor type substrate 1 (Homo sapiens) + Leukocyte surface antigen CD47 (Homo sapiens) (P78324 whole entry, looked up): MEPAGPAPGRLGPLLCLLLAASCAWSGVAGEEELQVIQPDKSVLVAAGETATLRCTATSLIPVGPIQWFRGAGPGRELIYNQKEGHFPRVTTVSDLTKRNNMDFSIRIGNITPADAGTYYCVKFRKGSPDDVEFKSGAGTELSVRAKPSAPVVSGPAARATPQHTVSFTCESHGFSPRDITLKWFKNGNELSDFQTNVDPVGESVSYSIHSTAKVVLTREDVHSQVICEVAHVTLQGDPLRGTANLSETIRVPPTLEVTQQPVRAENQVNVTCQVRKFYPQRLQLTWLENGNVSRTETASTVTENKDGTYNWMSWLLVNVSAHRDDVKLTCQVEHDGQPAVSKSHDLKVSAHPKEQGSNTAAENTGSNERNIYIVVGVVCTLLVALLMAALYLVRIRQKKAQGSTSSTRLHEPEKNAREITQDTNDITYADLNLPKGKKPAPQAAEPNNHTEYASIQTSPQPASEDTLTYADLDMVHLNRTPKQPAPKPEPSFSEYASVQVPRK
Chain of Tyrosine-protein phosphatase non-receptor type substrate 1 (Homo sapiens) + Leukocyte surface antigen CD47 (Homo sapiens) (Q08722 whole entry, looked up): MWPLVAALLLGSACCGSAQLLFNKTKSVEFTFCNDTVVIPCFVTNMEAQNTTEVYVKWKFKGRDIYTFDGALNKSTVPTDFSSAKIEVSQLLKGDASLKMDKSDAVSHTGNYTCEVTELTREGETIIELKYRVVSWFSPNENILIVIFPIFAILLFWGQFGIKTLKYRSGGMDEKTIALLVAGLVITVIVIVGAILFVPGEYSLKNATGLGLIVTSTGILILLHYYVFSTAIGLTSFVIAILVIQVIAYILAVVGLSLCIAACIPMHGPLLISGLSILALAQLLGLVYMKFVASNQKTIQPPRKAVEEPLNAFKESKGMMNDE
Chain of Parathyroid hormone/parathyroid hormone-related peptide receptor (Homo sapiens) (Q03431 whole entry, looked up): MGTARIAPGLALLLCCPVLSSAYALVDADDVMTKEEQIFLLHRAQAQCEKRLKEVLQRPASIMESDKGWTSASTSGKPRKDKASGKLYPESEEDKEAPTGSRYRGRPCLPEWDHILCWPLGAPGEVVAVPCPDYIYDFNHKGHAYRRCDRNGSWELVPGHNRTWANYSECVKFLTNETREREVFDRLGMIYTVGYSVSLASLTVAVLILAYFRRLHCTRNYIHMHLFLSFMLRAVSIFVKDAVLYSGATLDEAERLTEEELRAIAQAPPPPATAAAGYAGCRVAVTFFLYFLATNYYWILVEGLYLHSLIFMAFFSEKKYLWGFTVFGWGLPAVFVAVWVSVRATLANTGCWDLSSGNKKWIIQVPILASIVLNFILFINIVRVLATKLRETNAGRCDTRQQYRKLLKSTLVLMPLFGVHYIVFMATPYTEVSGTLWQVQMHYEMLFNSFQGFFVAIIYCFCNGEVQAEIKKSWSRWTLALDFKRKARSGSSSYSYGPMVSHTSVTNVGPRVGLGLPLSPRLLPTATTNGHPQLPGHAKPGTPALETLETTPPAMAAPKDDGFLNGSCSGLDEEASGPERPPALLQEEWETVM

C[C@H](N)[C@H](O)c1cccc(O)c1
inactive: outcome [1] | outcome [2] | Potency [3] | outcome [4] | Potency [5] | Potency [6] | Potency [7]

Cc1cccc(C)c1NC(=O)CN(CC(=O)O)CC(=O)O
inactive: outcome [1] | outcome [2] | Potency [3] | outcome [4] | Potency [5] | Potency [6] | Potency [7]

CC1(C)OC(=O)NC1=O
inactive: outcome [1] | outcome [2] | Potency [3] | outcome [4] | Potency [5] | Potency [6] | Potency [7]

CC(O)CN(CCN(CC(C)O)CC(C)O)CC(C)O (configuration not stated)
inactive: outcome [1] | outcome [2] | Potency [3] | outcome [4] | Potency [5] | Potency [6] | Potency [7]

Cc1cc(C(C#N)c2ccc(Cl)cc2)c(Cl)cc1NC(=O)c1cc(I)cc(I)c1O (configuration not stated)
inactive: outcome [1] | outcome [2] | Potency [3] | outcome [4] | Potency [6] | Potency [7]
16.4 µM (active) and inactive: Potency [5]

NS(=O)(=O)c1cc2c(cc1Cl)NC(CSCc1ccccc1)=NS2(=O)=O
inactive: outcome [1] | outcome [2] | Potency [3] | outcome [4] | Potency [5] | Potency [6] | Potency [7]

Cc1ccc(C(C)C)cc2c(C)ccc1-2
inactive: outcome [1] | outcome [2] | Potency [3] | outcome [4] | Potency [5] | Potency [6] | Potency [7]

O=C1O[C@H]([C@@H](O)CO)C(O)=C1O
inactive: outcome [1] | outcome [2] | Potency [3] | outcome [4] | Potency [5] | Potency [6] | Potency [7]

CN1CCCCC1CCN1c2ccccc2Sc2ccc(S(C)=O)cc21 (configuration not stated)
inactive: outcome [1] | outcome [2] | Potency [3] | outcome [4] | Potency [5] | Potency [6] | Potency [7]

Cc1cc2nc3c(=O)[nH]c(=O)nc-3n(C[C@H](O)[C@H](O)[C@H](O)CO)c2cc1C
inactive: outcome [1] | outcome [2] | Potency [3] | outcome [4] | Potency [5] | Potency [6] | Potency [7]

N[C@H](C(=O)O)c1ccc(O)cc1
inactive: outcome [1] | outcome [2] | Potency [3] | outcome [4] | Potency [5] | Potency [6] | Potency [7]

Cc1ncc(COP(=O)(O)O)c(C=O)c1O
inactive: outcome [1] | outcome [2] | Potency [3] | outcome [4] | Potency [5] | Potency [6] | Potency [7]

O=C(O)c1ccccn1
inactive: outcome [1] | outcome [2] | Potency [3] | outcome [4] | Potency [5] | Potency [6] | Potency [7]

CCOC(=O)[C@H](CCc1ccccc1)N[C@@H](C)C(=O)N1C(=O)N(C)C[C@H]1C(=O)O
inactive: outcome [1] | outcome [2] | Potency [3] | outcome [4] | Potency [5] | Potency [6] | Potency [7]

CC(C)(C)C(=O)C(Oc1ccc(Cl)cc1)n1ccnc1 (configuration not stated)
inactive: outcome [1] | outcome [2] | Potency [3] | outcome [4] | Potency [5] | Potency [6] | Potency [7]

NCC(=O)CCC(=O)O
inactive: outcome [1] | outcome [2] | Potency [3] | outcome [4] | Potency [5] | Potency [6] | Potency [7]

NC(CSCC(=O)O)C(=O)O (configuration not stated)
inactive: outcome [1] | outcome [2] | Potency [3] | outcome [4] | Potency [5] | Potency [6] | Potency [7]

C[C@H]1O[C@H](O[C@H]2[C@H](O)[C@@H](O)[C@@H](O[C@H]3[C@H](O)[C@@H](O)[C@H](O)O[C@@H]3CO)O[C@@H]2CO)[C@H](O)[C@@H](O)[C@@H]1N[C@H]1C=C(CO)[C@@H](O)[C@H](O)[C@H]1O
inactive: outcome [1] | outcome [2] | Potency [3] | outcome [4] | Potency [5] | Potency [6] | Potency [7]

Cn1cc[nH]c1=S
inactive: outcome [1] | outcome [2] | Potency [3] | outcome [4] | Potency [5] | Potency [6] | Potency [7]

O=C(O)CN1C(=O)c2cccc3cccc(c23)C1=O
inactive: outcome [1] | outcome [2] | Potency [3] | outcome [4] | Potency [5] | Potency [6] | Potency [7]

N[C@@H](CSSC[C@H](N)C(=O)O)C(=O)O
inactive: activity change, negative = inhibition [1] -8.71% [at 0.568 µM] | activity change, negative = inhibition [2] 23% [at 0.568 µM] | Potency [3] | outcome [4] | Potency [5] | activity change, negative = inhibition [6] -26.2% [at 0.593 µM] | activity change, negative = cytotoxic [7] 5.9% [at 0.594 µM]

O=C1c2c(O)cccc2Cc2cccc(O)c21
inactive: outcome [1] | outcome [2] | Potency [3] | outcome [4] | Potency [5] | Potency [6] | Potency [7]

CC(=O)Oc1ccc(C2(c3ccc(OC(C)=O)cc3)C(=O)Nc3ccccc32)cc1
inactive: outcome [1] | outcome [2] | Potency [5] | Potency [6] | Potency [7]
active: Potency [3] 3.55 µM and 3.98 µM

O=C(O)c1ccccc1O
inactive: outcome [1] | outcome [2] | Potency [3] | outcome [4] | Potency [5] | Potency [6] | Potency [7]

CSc1ccc2c(c1)N(CCC1CCCCN1C)c1ccccc1S2 (configuration not stated)
30.8%: parasite growth, % of control (lower = inhibition) [8]
inactive: outcome [1] | outcome [2] | outcome [4] | Potency [6] | outcome [10] | Potency [11]
4.65%: growth, % of control [9]
active: Potency [5] 18.4 µM

CCCCN(CCCC)CC(O)c1cc(Cl)cc2c1-c1ccc(Cl)cc1/C2=C/c1ccc(Cl)cc1 (configuration not stated)
inactive: outcome [1] | outcome [2] | Potency [3] | outcome [4] | Potency [6] | outcome [10] | Potency [7]

O=C(CCCN1CCN(c2ccccn2)CC1)c1ccc(F)cc1
inactive: outcome [1] | outcome [2] | Potency [3] | outcome [4] | Potency [5] | Potency [6] | Potency [7]

O=C(O)CC(O)C(=O)O (configuration not stated)
inactive: outcome [1] | outcome [2] | Potency [3] | outcome [4] | Potency [5] | Potency [6] | Potency [7]

Source: PubChem BioAssay (NCATS)
